{"source": "PubChem BioAssay (NCATS)", "note": "Records with an inconclusive call do not appear. Unmarked numbers belong to inactive results. The source made the active and inactive calls. Calls follow the shape of the dose curve; as a rule, active = well fitted inhibition curve with a large enough effect; inconclusive = small, poorly fitted or top-dose-only effect; inactive = flat fitted curve, though single readings scatter. Potency is read from the fitted curve at half-maximal effect."}
{"system": "CP203", "experiment": "qHTS profiling for inhibitors of Plasmodium falciparum proliferation (AID 504749); also: nearly all actives have a fitted effect of over 60% in size;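 as to activity, negative = inhibition: 0% = DMSO vehicle and full inhibition = artemisinin control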", "conditions": "P. falciparum in erythrocytes, SYBR Green DNA, 72 h; series mostly up to 28.7 µM; activity, negative = inhibition: at the top concentration", "summary_of_the_method": "(§1)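 Infected RBCs, 0.3% parasitemia/2.5% Hct final; cpd 72 h, 37 C, 5% CO2; lysis buffer with saponin/triton/SYBR Green I, o/n RT dark; FI 485/535; norm. to artemisinin (0.29 uM) and DMSO.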", "units": {"activity, negative = inhibition": "%"}}
{"compound": "CC/C=C\\C/C=C\\C/C=C\\C/C=C\\C/C=C\\C/C=C\\CCC(=O)O", "activity, negative = inhibition": 4.22}
{"compound": "COc1cc2c(cc1OC)[C@@H](Cc1cc(OC)c(OC)c(OC)c1)[N+](C)(CCCOC(=O)CC/C=C/CCC(=O)OCCC[N+]1(C)CCc3cc(OC)c(OC)cc3[C@H]1Cc1cc(OC)c(OC)c(OC)c1)CC2", "note": "(some centres undefined)", "activity, negative = inhibition": -7.59}
{"compound": "CCCOC(=O)c1ccccc1O", "activity, negative = inhibition": 2.66}
{"compound": "CC/C=C\\C/C=C\\C/C=C\\CCCCCCCC(=O)O", "activity, negative = inhibition": -10.5}
{"compound": "NC(=O)[C@H]1O[C@@H](O)[C@H](O)[C@@H](O)[C@@H]1O", "activity, negative = inhibition": 5.08}
{"compound": "CCCCCCCCCCCCOCCCN", "activity, negative = inhibition": 4.72}
{"compound": "CC(C)(C)c1ccc2c(S(=O)(=O)O)c(C(C)(C)C)ccc2c1", "activity, negative = inhibition": 0.392}
{"compound": "COC(=O)CCC[N+](C)(C)C", "activity, negative = inhibition": 11.8}
{"compound": "CNC(=O)OCc1cccc(COC(=O)NC)n1", "activity, negative = inhibition": -1.28}
{"compound": "O=C(NCCNCC(O)COc1ccc(O)cc1)N1CCOCC1", "note": "(centres undefined)", "activity, negative = inhibition": -0.143}
{"compound": "OC[C@H]1O[C@@H]2O[C@H]3[C@H](O)[C@@H](O)[C@@H](O[C@H]4[C@H](O)[C@@H](O)[C@@H](O[C@H]5[C@H](O)[C@@H](O)[C@@H](O[C@H]6[C@H](O)[C@@H](O)[C@@H](O[C@H]7[C@H](O)[C@@H](O)[C@@H](O[C@H]1[C@H](O)[C@H]2O)O[C@@H]7CO)O[C@@H]6CO)O[C@@H]5CO)O[C@@H]4CO)O[C@@H]3CO", "activity, negative = inhibition": -5.11}
{"compound": "CCCCCCCCCCCCCCCCCCCCCC(=O)Nc1ccn([C@@H]2O[C@H](CO)[C@@H](O)[C@@H]2O)c(=O)n1", "activity, negative = inhibition": -1.91}
{"compound": "CCCCCCCCCCCCCCCCCC[N+](C)(C)CCC[Si](OC)(OC)OC", "activity, negative = inhibition": -4.45}
{"compound": "OB(O)O", "activity, negative = inhibition": 6.84}
{"compound": "CCOc1ccc(NC(=S)Nc2ccc(OCC)cc2)cc1", "activity, negative = inhibition": 0.329}
{"compound": "CC(C)c1nc(N(C)S(C)(=O)=O)nc(-c2ccc(F)cc2)c1/C=C/C(O)CC(O)CC(=O)O", "note": "(centres undefined)", "activity, negative = inhibition": -3.99}
{"compound": "O=C(/C=C/c1cccc(F)c1)NC1CC1", "activity, negative = inhibition": 8.51}
{"system": "CP211", "experiment": "qHTS profiling for inhibitors of Plasmodium falciparum proliferation (AID 504749); also: nearly all actives have a fitted effect of over 60% in size;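 as to activity, negative = inhibition: 0% = DMSO vehicle and full inhibition = artemisinin control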", "conditions": "P. falciparum in erythrocytes, SYBR Green DNA, 72 h; series mostly up to 28.7 µM; activity, negative = inhibition: at the top concentration", "summary_of_the_method": "as §1"}
{"compound": "Cc1ccc(C(C)(C)c2ccc(C)cc2)cc1", "activity, negative = inhibition": "-5.83%"}
{"compound": "N[C@H](CC(=O)O)C(=O)O", "activity, negative = inhibition": "6.31%"}
{"compound": "O=C(O)COc1ccc(CCNS(=O)(=O)c2ccccc2)s1", "activity, negative = inhibition": "1.81%"}
{"compound": "O=S(=O)(O)CCCS(=O)(=O)O", "activity, negative = inhibition": "8.05%"}
{"compound": "COC(=O)c1ccccc1O", "activity, negative = inhibition": "-9.91%"}
{"compound": "CC1(O)CCC(C(C)(C)O)CC1", "note": "(centres undefined)", "activity, negative = inhibition": "-1.36%"}
{"compound": "COc1ccc(/C=C/C(=O)O)cc1", "activity, negative = inhibition": "-0.958%"}
{"compound": "CC(=O)Nc1c(I)c(C(=O)O)c(I)c(N(C)C(C)=O)c1I", "activity, negative = inhibition": "-18%"}
{"compound": "Nc1ncnc2c1ncn2[C@H]1CC[C@@H](CO)O1", "activity, negative = inhibition": "0.224%"}
{"compound": "COC(=O)C(CN)c1c[nH]c2ccc(OC)cc12", "note": "(centres undefined)", "activity, negative = inhibition": "2.01%"}
{"compound": "CC/C(=C(/CC)c1ccc(OP(=O)(O)O)cc1)c1ccc(OP(=O)(O)O)cc1", "activity, negative = inhibition": "0.184%"}
{"compound": "CN1c2c(nc(N)[nH]c2=O)NCC1CNc1ccc(C(=O)NC(CCC(=O)O)C(=O)O)cc1", "note": "(centres undefined)", "activity, negative = inhibition": "-0.995%"}
{"compound": "CC(C)(CO)[C@@H](O)C(=O)NCCC(=O)NCCSSCCNC(=O)CCNC(=O)[C@H](O)C(C)(C)CO", "activity, negative = inhibition": "2.12%"}
{"compound": "CCCC(=O)O", "activity, negative = inhibition": "-0.487%"}
{"compound": "CCSc1ccc2c(c1)N(CCCN1CCN(C)CC1)c1ccccc1S2", "activity, negative = inhibition": "-2.64% [at 12.8 µM]"}
{"compound": "CC1=CC(=C(c2ccc(N)cc2)c2ccc(N)cc2)C=CC1=N", "Potency": "4.26 µM (active)"}
{"compound": "CC1=CC(=O)NS(=O)(=O)O1", "activity, negative = inhibition": "4.11%"}
{"compound": "CC1CCCCN1CCCOC(=O)c1ccccc1", "note": "(centres undefined)", "activity, negative = inhibition": "0.0141%"}
{"compound": "COC(=O)CC[C@H](N)C(=O)O", "activity, negative = inhibition": "-9.01%"}
{"compound": "C[C@H](CCC(=O)O)[C@H]1CC[C@H]2[C@@H]3CC[C@@H]4C[C@H](O)CC[C@]4(C)[C@H]3C[C@H](O)[C@]12C", "activity, negative = inhibition": "0.0575%"}
{"compound": "CO", "activity, negative = inhibition": "3.78%"}
{"compound": "C=CCN1CCCC1CNC(=O)c1cc(S(N)(=O)=O)cc(OC)c1OC", "note": "(centres undefined)", "activity, negative = inhibition": "0.113%"}
{"compound": "CC/C=C\\C/C=C\\C/C=C\\C/C=C\\C/C=C\\C/C=C\\CCC(=O)O", "activity, negative = inhibition": "1.04%"}
{"compound": "COc1cc2c(cc1OC)[C@@H](Cc1cc(OC)c(OC)c(OC)c1)[N+](C)(CCCOC(=O)CC/C=C/CCC(=O)OCCC[N+]1(C)CCc3cc(OC)c(OC)cc3[C@H]1Cc1cc(OC)c(OC)c(OC)c1)CC2", "note": "(some centres undefined)", "activity, negative = inhibition": "-5.9%"}
{"compound": "CCCOC(=O)c1ccccc1O", "activity, negative = inhibition": "-1.53%"}
{"compound": "CC/C=C\\C/C=C\\C/C=C\\CCCCCCCC(=O)O", "activity, negative = inhibition": "0.295%"}
{"compound": "NC(=O)[C@H]1O[C@@H](O)[C@H](O)[C@@H](O)[C@@H]1O", "activity, negative = inhibition": "0.523%"}
{"compound": "CCCCCCCCCCCCOCCCN", "activity, negative = inhibition": "-0.233%"}
{"compound": "CC(C)(C)c1ccc2c(S(=O)(=O)O)c(C(C)(C)C)ccc2c1", "activity, negative = inhibition": "9.04%"}
{"compound": "COC(=O)CCC[N+](C)(C)C", "activity, negative = inhibition": "1.79%"}
{"compound": "CNC(=O)OCc1cccc(COC(=O)NC)n1", "activity, negative = inhibition": "3.19%"}
{"compound": "O=C(NCCNCC(O)COc1ccc(O)cc1)N1CCOCC1", "note": "(centres undefined)", "activity, negative = inhibition": "0.0332%"}
